Inconclusive results are not listed. Calls of active or inactive are those of the source. Unless noted, calls come from the whole dose curve; as a rule, active = well fitted curve in the direction sought with a large enough effect in the repeat runs; inconclusive = weak or mixed curves; inactive = no such curve, though single readings can be large; an effect the other way counts as inactive or inconclusive.
Key:
[1] = qHTS assay for small molecule agonists of the p53 signaling pathway (AID 651631; calls by dose curve; note: nearly all actives have a fitted effect of over 15% in size)
How it was run: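 Testing took place in human colorectal HCT-116 cells with stable p53RE-driven beta-lactamase. After 16 h of compound exposure at 37 °C, a FRET substrate was added and fluorescence recorded 2 h later.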

[2] = qHTS assay for small molecules that induce genotoxicity in human embryonic kidney cells expressing luciferase-tagged ATAD5 (AID 651632); note: nearly all actives have a fitted effect of over 15% in size
How it was run: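 DMSO vehicle served as the control. HEK293T reporter cells, 16 hr at 37C, then 30 min Amplite at room temperature; ATAD5 induction is measured as luciferase activity.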

[3] = qHTS assay for small molecule agonists of the p53 signaling pathway - cell viability (AID 651633; calls by dose curve; note: series mostly up to about 83 µM; nearly all actives have a fitted effect of over 30% in size)
How it was run: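 Viability counter-read: CellTiter-Glo luminescence (30 min, room temperature) in the same p53RE-bla plates. These plates had been exposed to compounds for 16 h at 37 C.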

[4] = qHTS assay for small molecules that induce genotoxicity in human embryonic kidney cells expressing luciferase-tagged ATAD5 - cell viability (AID 651634; calls by dose curve; note: nearly all actives have a fitted effect of over 25% in size)
How it was run: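 Here HEK293T cells with the ATAD5 luciferase reporter are incubated with test compounds for 15.5 hr, and cytotoxicity is then gauged by measuring protease activity in live cells using fluorescence.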

[5] = qHTS assay for small molecule disruptors of the mitochondrial membrane potential - cell viability (AID 720634; calls by dose curve;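 note: human HepG2 liver cancer cells; series mostly up to about 83 µM; nearly all actives have a fitted effect of over 20% in size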)
How it was run: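 Viability of HepG2 cells is scored from ATP content by luminescence; cells are exposed to compound for 1 hr at 37 C and 5% CO2, then dosed with m-MPI dye before the CellTiter-Glo reagent.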

[6] = qHTS assay for small molecule disruptors of the mitochondrial membrane potential (AID 720635)
How it was run: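 Mitochondrial membrane potential tracked with Mito-MPS dye, red aggregates (ex 540/em 590 nm) against green monomers (ex 490/em 535 nm). Compound treatment 1 hr at 37C, dye 30 min in HepG2.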

[7] = qHTS assay to test for compound auto fluorescence at 590 nm (red) in HepG2 cells (AID 720674)
How it was run: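 1 hr compound incubation on HepG2 cells, 37 C, 5% CO2; plate read ex 540 nm / em 590 nm; intensities reported as Rose Bengal sodium equivalents.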

[8] = qHTS assay to test for compound auto fluorescence at 535 nm (green) in HepG2 cells (AID 720675)
[9] = qHTS assay to test for compound auto fluorescence at 460 nm (blue) in HEK293 cells (AID 720678)
How it was run: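 Cells were seeded and left to adhere for 4-5 hr at 37C. Compounds were then pin-transferred. After an overnight incubation at 37C under 5% CO2, intrinsic fluorescence at 405/460 nm was measured and referenced to triamterene.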

[10] = qHTS assay to test for compound auto fluorescence at 590 nm (red) in HEK293 cells (AID 720679)
How it was run: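 Each well held 2,000 HEK293 cells in medium containing 10% dialyzed FBS. Following 4-5 hr attachment at 37C, 23 nL test compound or DMSO was added; plates sat overnight, and red fluorescence (540/590nm) was recorded.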

[11] = qHTS assay to test for compound auto fluorescence at 535 nm (green) in HEK293 cells (AID 720680)
[12] = qHTS assay to test for compound auto fluorescence at 460 nm (blue) in HEK293 cell free culture (AID 720681)
How it was run: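 Blue fluorescence (Ex 405/Em 460 nm, triamterene-equivalent) was read immediately after pin transfer of compound or DMSO into medium (DMEM, 10% FBS) without cells.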

[13] = qHTS assay to test for compound auto fluorescence at 590 nm (red) in HEK293 cell free culture (AID 720683)
How it was run: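 Red-channel autofluorescence of compounds in culture medium (DMEM, 10% FBS), no cells, measured at 540/590 nm. Rose Bengal sodium is the reference fluorophore for equivalence.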

[14] = qHTS assay to test for compound auto fluorescence at 460 nm (blue) in HepG2 cell free culture (AID 720685)
How it was run: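 Cell-free plates of MEM plus 10% FBS received 23 nL compound or DMSO vehicle; blue-channel (405/460 nm) intensity scored against triamterene as reference fluorophore.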

[15] = qHTS assay to test for compound auto fluorescence at 535 nm (green) in HepG2 cell free culture (AID 720686)
[16] = qHTS assay to test for compound auto fluorescence at 460 nm (blue) in HepG2 cells (AID 720687)
How it was run: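 Blue-channel autofluorescence (Ex/Em 405/460 nm, triamterene-equivalent) was measured after 1 hr compound exposure at 37 C, 5% CO2. Cells were HepG2, plated overnight at 37 C in MEM plus 10% FBS.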

[17] = target: Glucocorticoid receptor (Homo sapiens) (UniProt P04150); assay: qHTS assay to identify small molecule agonists of the glucocorticoid receptor (GR) signaling pathway (AID 720691; active = well fitted activation curve with a large enough effect in the signal ratio in the repeat runs, not every such curve was filed as active; the % refers to the signal ratio)
How it was run: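 Compounds in DMSO, alongside positive controls, were added to GR-bla HeLa reporter cells and incubated 18 h at 37 C; GRE-driven beta-lactamase was detected by fluorescence after 2 h with FRET substrate at room temperature.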

[18] = target: Glucocorticoid receptor (Homo sapiens) (UniProt P04150); assay: qHTS assay to identify small molecule antagonists of the glucocorticoid receptor (GR) signaling pathway (AID 720692; active = well fitted inhibition curve with a large enough effect in the signal ratio in the repeat runs, not every such curve was filed as active; the % refers to the signal ratio)
How it was run: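 In a 1536-well cell format, compounds were added 4 h after seeding GR-bla HeLa cells, together with dexamethasone at 5 nM final; reporter activity was measured by FRET-substrate fluorescence following 18 h at 37 C.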

[19] = qHTS assay to test for compound auto fluorescence at 535 nm (green) in HEK293 cell free culture (AID 720682)
How it was run: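 DMEM + 10% FBS, cell-free; cpd or DMSO pinned in; Ex485/Em535 read; output as fluorescein-equivalent signal.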

[20] = qHTS assay to test for compound auto fluorescence at 590 nm (red) in HepG2 cell free culture (AID 720684)
How it was run: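 Cell-free; medium MEM + 10% FBS; compound or DMSO added by pintool; read Ex 540/Em 590 nm; Rose Bengal sodium as red reference fluorophore.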

Measured: Potency

Chain of Glucocorticoid receptor (Homo sapiens) (P04150 whole entry, looked up): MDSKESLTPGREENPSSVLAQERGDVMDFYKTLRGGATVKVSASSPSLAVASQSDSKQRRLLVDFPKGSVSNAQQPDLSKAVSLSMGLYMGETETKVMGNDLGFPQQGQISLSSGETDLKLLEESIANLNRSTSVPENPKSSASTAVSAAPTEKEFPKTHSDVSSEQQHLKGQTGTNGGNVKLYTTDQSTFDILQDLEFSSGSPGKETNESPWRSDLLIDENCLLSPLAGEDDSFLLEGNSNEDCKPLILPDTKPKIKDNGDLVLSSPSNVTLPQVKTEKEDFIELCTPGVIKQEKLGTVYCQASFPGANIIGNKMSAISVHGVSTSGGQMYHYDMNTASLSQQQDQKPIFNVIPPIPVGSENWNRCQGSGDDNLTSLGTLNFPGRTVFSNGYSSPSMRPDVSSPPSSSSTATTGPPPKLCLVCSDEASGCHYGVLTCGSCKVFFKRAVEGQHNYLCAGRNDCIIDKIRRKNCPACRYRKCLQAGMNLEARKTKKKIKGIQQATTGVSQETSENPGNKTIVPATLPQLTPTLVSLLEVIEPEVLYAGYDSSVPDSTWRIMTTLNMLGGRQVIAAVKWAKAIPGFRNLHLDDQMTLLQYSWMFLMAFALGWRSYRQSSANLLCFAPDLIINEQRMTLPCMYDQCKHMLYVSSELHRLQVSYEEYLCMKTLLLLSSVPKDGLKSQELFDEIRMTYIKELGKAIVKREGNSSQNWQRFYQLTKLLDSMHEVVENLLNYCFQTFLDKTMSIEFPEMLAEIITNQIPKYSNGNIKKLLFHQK

CC(=O)O[C@H](CC(=O)[O-])C[N+](C)(C)C
inactive: [1] | [2] | [3] | [4] | [5] | [6] | [7] | [8] | [9] | [10] | [11] | [12] | [13] | [14] | [15] | [16] | [17] | [18]

COc1cc(C(=O)N2CCOCC2)cc(OC)c1OC
inactive: [1] | [2] | [3] | [4] | [5] | [6] | [7] | [8] | [10] | [11] | [12] | [19] | [13] | [20] | [14] | [15] | [16] | [17] | [18]

NC(=O)c1ncn([C@@H]2O[C@H](CO)[C@@H](O)[C@H]2O)c1O
inactive: [1] | [2] | [3] | [4] | [5] | [6] | [8] | [10] | [11] | [12] | [19] | [13] | [14] | [15] | [16] | [17] | [18]

CCCCC1CCCCC(=O)O1 (stereo not drawn)
inactive: [1] | [2] | [3] | [4] | [5] | [6] | [7] | [8] | [10] | [11] | [12] | [13] | [20] | [14] | [15] | [16] | [17] | [18]

CC/C=C\CCCCO
inactive: [1] | [2] | [3] | [4] | [5] | [7] | [8] | [9] | [10] | [11] | [12] | [19] | [13] | [20] | [14] | [15] | [16]

NC(=O)Nc1nc2ccccc2[nH]1
inactive: [1] | [2] | [3] | [4] | [5] | [7] | [8] | [9] | [10] | [11] | [12] | [19] | [13] | [20] | [14] | [15] | [16]

CC(C)CCCCCCN
inactive: [1] | [2] | [3] | [4] | [5] | [6] | [8] | [9] | [10] | [11] | [12] | [13] | [20] | [14] | [15] | [16] | [18]
